Source: PubChem (National Center for Advancing Translational Sciences (NCATS))
The list is not random: actives were taken first. Their share in the collection is about 19%.
Giardia killer: kills Giardia lamblia; activity change, % at 7.66 µM, hits read low; Giardia lamblia trophozoite viability; hit rate 0.15% among 340,000; AID 540267; in the data active = activity change below about -80%; inconclusive = between about -30% and that limit;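 note: parasites exposed to compound for two days anaerobically before the ATP read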
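Anaerobic 48 hrs incubation at 37 deg C of 100 trophozoites/well with test compounds; ATPLite 1-Step luminescence, 15-30 min RT, reports cellular ATP as viability.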
DT40 TDP1 CPT: DT40-hTDP1 cell growth loss with CPT | chicken DT40 Tdp1-/-;hTDP1 cells + 20 nM CPT, ATP luminescence, 48 h | Potency, µM (titrated, usually from 46.2 µM), for inactives: at the top dose activity change, negative = growth inhibition, hits mostly inhibitors | hit rate 12% among 420,000 | AID 686979; note: potency is the fitted concentration of half-maximal effect; nearly all actives have a fitted effect of over 55% in size
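Chicken DT40 Tdp1-/- cells stably complemented with human TDP1 were seeded at 400 cells/well in medium containing 20 nM camptothecin, exposed to pin-transferred compounds, and grown at 37 °C for at least 48 hr. Viability was read as ATP luminescence.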
TDP1 inh: inhibitors of human tyrosyl-DNA phosphodiesterase TDP1; Q9NUW8; recombinant TDP1, AlphaScreen DNA substrate cleavage; Potency, µM (highest dose often 130 µM), for inactives: at the top dose activity change, negative = inhibition, actives largely listed as inhibitors; hit rate 0.28% among 350,000; note: potency is the fitted concentration of half-maximal effect; nearly all actives have a fitted effect of over 40% in size
Target sequence (Q9NUW8 whole entry, looked up): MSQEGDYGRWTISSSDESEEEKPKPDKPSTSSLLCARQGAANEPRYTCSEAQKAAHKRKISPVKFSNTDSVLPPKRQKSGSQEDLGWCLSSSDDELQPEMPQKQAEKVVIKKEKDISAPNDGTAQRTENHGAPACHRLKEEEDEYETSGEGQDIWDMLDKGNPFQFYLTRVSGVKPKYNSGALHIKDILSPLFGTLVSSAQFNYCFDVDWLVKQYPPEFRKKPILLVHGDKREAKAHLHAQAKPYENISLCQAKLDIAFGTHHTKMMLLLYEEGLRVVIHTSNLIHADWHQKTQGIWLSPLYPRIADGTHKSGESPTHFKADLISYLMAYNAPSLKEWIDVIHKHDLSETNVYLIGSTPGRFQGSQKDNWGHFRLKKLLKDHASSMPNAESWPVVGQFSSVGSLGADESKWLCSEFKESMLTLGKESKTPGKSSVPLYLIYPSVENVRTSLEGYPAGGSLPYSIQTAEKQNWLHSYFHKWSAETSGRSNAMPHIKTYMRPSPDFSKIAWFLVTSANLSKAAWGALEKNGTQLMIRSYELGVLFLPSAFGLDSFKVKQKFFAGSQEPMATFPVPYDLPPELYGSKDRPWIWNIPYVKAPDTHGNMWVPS
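Signal: AlphaScreen proximity between streptavidin donor and anti-FITC acceptor beads on intact substrate. Reaction: Tdp1 1 nM, substrate 15 nM final, 5 min RT after 15 min compound preincubation.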
ELG1 DNA repair: inhibitors of ELG1-dependent DNA repair in HEK293T cells | Potency, µM (top dose mostly 46.1 µM), for inactives: at the top dose activity change, negative = inhibition, most hits filed as inhibitors | HEK293T ELG1-luciferase reporter, luminescence, 16 h; DNA damage induced by 5-fluorouridine | hit rate 2.3% among 330,000; note: potency is the fitted concentration of half-maximal effect; nearly all actives have a fitted effect of over 55% in size
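Cells (2,000 per well) received 5-fluorouridine plus test compound or DMSO and were incubated 16 hr at 37 °C, 5% CO2. Luciferase activity was read by luminescence 30 min after ONE-Glo addition; signal suppression marked inhibition of damage-induced ELG1 function.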
DT40 TDP1 no CPT: qHTS for Inhibitors of human tyrosyl-DNA phosphodiesterase 1 (TDP1): qHTS in cells in absence of CPT; hit rate 15% among 420,000; DT40 Tdp1-/- hTDP1 cells, no CPT, ATP luminescence, 48 h; AID 686978, 2013; Potency, µM (doses to about 46.2 µM), for the others: top-dose activity change, negative = growth inhibition, most hits filed as inhibitors; note: potency is the fitted concentration of half-maximal effect; nearly all actives have a fitted effect of over 55% in size
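Camptothecin absent (DMSO only). Human TDP1-complemented DT40 knockout cells, 400 cells/well, 37 °C for minimum 48 hr; ATP measured via CellTiter-Glo, 30 min dark incubation, luminescence.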
IL-1B inflam inh: inflammasome signaling inhibition, IL-1 beta readout; hit rate 4.7% among 360,000; THP-1 LPS/ATP IL-1B secretion, AlphaLISA, 16 h; hits give low values; activity change, % at 57.5 µM; in the data active = activity change below about -50%; inconclusive = mostly about -30% to -49%
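Secreted IL-1B measured by AlphaLISA bead assay after 16 h compound exposure of THP-1 cells; compounds (final up to 57.5 uM) added 1 h before LPS (250 ng/mL) and ATP (1.25 mM) stimulation; lower signal means less secretion.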
* hit, by the source's call; ? = inconclusive; . = no result shown; [ ] = dose if it differs, or a comment. Unless noted, calls come from the whole dose curve; as a rule, active = well fitted curve in the direction sought with a large enough effect; inconclusive = small, poorly fitted or top-dose-only effect, or another doubt; inactive = no such curve, though single readings can be large; an effect the other way counts as inactive or inconclusive. % is set by controls: 0 for no effect and ±100 for the full control effect.

SMILES	Giardia killer	DT40 TDP1 CPT	TDP1 inh	ELG1 DNA repair	DT40 TDP1 no CPT	IL-1B inflam inh
COC(=O)CCNCCSc1nnc(-c2ccco2)n1Cc1ccccc1	48	12µM*	.	-7%	8.2µM*	0
COc1cc(/C=N/NC(=S)NCCN2CCOCC2)cc(OC)c1O	0	27%	-3%	18%	4%	39
Cc1cc(C)cc(-n2c(C)cc(/C=N/NC(=O)c3cccc([N+](=O)[O-])c3C)c2C)c1	-10	?	10%	?	26µM*	-9
CN(Cc1ccccc1)C(=O)COc1ccc(N(C)S(=O)(=O)c2ccc(F)cc2)cc1	-2	16µM*	6%	?	15µM*	0
Clc1ccc(/C=C/c2ccc3ccccc3n2)cc1Cl	.	6.3µM*	.	.	3.5µM*	.
Cc1ccc(-c2nc3cccnc3o2)cc1NC(=O)COc1ccc(C(C)(C)C)cc1	2	15µM*	-1%	?	9.2µM*	-9
COc1ccc(N2CCN(c3oc(COc4ccc(Cl)cc4Cl)nc3C#N)CC2)cc1	5	?	7%	2%	9.2µM*	-8
NNC(=O)COc1ccc2oc3c(c2c1)CCCC3	-4	-3%	4%	-5%	-4%	2
Nc1[nH]n2c(=O)c3c(nc2c1N=Nc1ccc(Cl)cc1)CCCC3	5	?	7%	-12%	?	-19
CC1(C)N=C(N)N=C(N)N1c1ccc(OCC(=O)Nc2ccccc2)c(Cl)c1	.	1.2µM*	.	.	0.73µM*	-21
O=C(COC(=O)c1ccccn1)Nc1nc(-c2ccccc2)cs1	6	-13%	.	?	-15%	-2
CC(=O)c1sc2c(c1C)c(=O)n(-c1ccc(Cl)cc1)c(=O)n2Cc1ccc(Cl)cc1	.	8.2µM*	9%	.	8.2µM*	.
CNC(=S)N(CCc1c(C)[nH]c2ccc(OC)cc12)Cc1ccco1	-3	-16%	.	-23%	?	-10
COc1ccc(NC(=O)C2CCCN(S(=O)(=O)c3ccc4c(c3)CCCN4C(C)=O)C2)cc1 (centres undefined)	-3	?	1%	?	?	9
O=C(/C=C/c1ccc(Br)o1)NC(c1ccccc1)c1ccccc1	8	9.2µM*	3%	1%	?	?
COc1ccc(NC(=O)C2(C)Cc3c(-c4cccc(C(N)=O)c4)ccnc3O2)cc1OC (centres undefined)	.	?	.	.	?	18
COC(=O)c1c(SC)nc2ccccc2c1OCc1ccc(C)cc1C	.	?	-5%	.	26µM*	.
Cc1ccc(S(=O)(=O)N(C)c2ccc(OCC(=O)Nc3nc(-c4ccccc4)cs3)cc2)cc1	20	16µM*	1%	?	13µM*	33
O=C(CSc1cccc2cccnc12)N/N=C/c1ccc(O)cc1	24	?	.	-8%	?	-6
O=c1c2cc(NC(=S)N3CCCCCC3)ccc2nc2n1CCCCC2	5	-21%	1%	?	?	14
CCOC(=O)c1c(CN(C)C)n(C)c2c(O)c(N=NC(N)=O)c3ccc(Br)cc3c12	0	?	.	-14%	15µM*	49
Cc1ccc(-c2nc3ccccc3s2)cc1S(=O)(=O)N1CCOCC1	-2	?	4%	?	?	0
C#CCN(C[C@H]1[C@H](OC(=O)NCc2ccccc2F)[C@H](OC(=O)NCc2ccccc2F)C[C@@H](C(=O)OC)[C@H]1C(=O)OC)S(=O)(=O)c1ccc(C)cc1	.	4.6µM*	.	.	6.5µM*	-18
COC(=O)c1ccc(-c2sc3nc(N4CCOCC4)c4c(c3c2N)CC(C)(C)OC4)o1	4	?	5%	5.2µM*	?	7
COc1ccc(Cl)cc1NC(=O)NCCn1c(=O)oc2ccc(C)cc21	.	?	5%	.	?	.
SMILES	Giardia killer	DT40 TDP1 CPT	TDP1 inh	ELG1 DNA repair	DT40 TDP1 no CPT	IL-1B inflam inh
Cc1[nH]c(C)c(S(=O)(=O)NCC(C)c2ccccc2)c1C(=O)N1CCCCC1 (centres undefined)	6	-3%	2%	28%	-2%	-24
Cc1ccc(C(=O)CC2(O)C(=O)N(CCc3ccccc3)c3ccc(Cl)cc32)cc1 (centres undefined)	.	21µM*	.	.	23µM*	.
CN(C)CCN(C(=O)c1ccc2c(c1)OCCO2)c1nc2c(Cl)cccc2s1	-21	-19%	7%	9%	-23%	1
Fc1ccc(CN2C3=NCCCN3c3ccccc32)cc1	11	?	0%	-16%	?	-18
COc1ccc(CC(=O)Nc2ccc3c(c2)C(=O)N(CCC(=O)O)C3=O)cc1	4	14%	.	0%	2%	4
CC1=CC(=O)C=C(C)C1=NOC(=O)/C=C\c1ccccc1	16	16µM*	7%	7%	-6%	3
CCCN(Cc1ccccc1)C(=S)Nc1ccc(F)cc1	-27	13%	-4%	-8%	-11%	-10
CSc1ccc(OC2(C)CCN(Cc3cc4ccccc4o3)C2)cc1 (centres undefined)	.	-23%	.	.	-25%	18
COc1ccc(NC(=O)C2=CC(c3ccc(OC)cc3)=NS(=O)(=O)N2C)cc1	?	?	.	-12%	21µM*	-7
COc1ccc(C(=O)CC(Nc2ccc([N+](=O)[O-])cc2)c2ccc(Cl)cc2)cc1 (centres undefined)	-11	?	0%	16µM*	18µM*	-53*
O=C(CN1C(=O)COc2ccccc21)N(Cc1ccccc1)Cc1ccccn1	-21	-21%	6%	-9%	-17%	-5
COc1ccc(C(=O)NC2CCSc3ccccc32)cc1F (centres undefined)	-3	-24%	-8%	0%	?	10
CCN(CC)CCC(=O)Nc1ccc2c(c1)N(C(=O)CN(CC)CC)c1ccccc1CC2	1	-14%	6%	-2%	-18%	0
COc1cc(NC(=O)c2nnn(Cc3ccc(SC)cc3)c2N)cc(OC)c1	-9	18µM*	7%	?	29µM*	-25
Cc1cc(C)c(NC(=O)Cn2nnc(C(=O)NCc3ccc4c(c3)OCO4)c2N)c(C)c1	-7	-9%	-4%	?	19%	31
COc1cccc(-c2cnc(C(O)c3ccc(Cl)c(Cl)c3)[nH]2)c1 (centres undefined)	.	21µM*	.	.	?	21
COc1ccc(-c2ccc(NS(=O)(=O)c3cccc(C)c3)cc2)nn1	.	?	3%	.	29µM*	.
CCc1nc(OCc2ccccc2)c2sc3nc4c(cc3c2n1)COC(C)(C)C4	14	29µM*	6%	1%	?	-8
CC(c1ccncn1)N(C)Cc1nc(-c2ccc(C(F)(F)F)cc2)no1 (centres undefined)	0	18µM*	0%	-1%	?	0
COc1ccc(NC(=O)COC(=O)C2CCN(S(=O)(=O)c3cccs3)CC2)cc1OC	3	2%	0%	1%	-12%	8
CCCCOC(=O)/C=C\C(=O)NC(N)=O	-13	?	3%	10%	?	-105*
